For orientation: inhibition means the relative decrease from the control value, in per cent.

“And” between values parts separate entries of the source, which are not always exact repeats. Equal entries are not always repeated. Out of some 300,000 compounds screened, about 520 (0.17%) were called active. This is one part of a sample in which actives are shown more often than they occur. Unmarked numbers belong to inactive results. No stated cut-off is given here; in the data, active means inhibition above about 50%; inconclusive means no clear call, values can overlap the other calls; inactive means below that.

The test can be described thus: PubChem AID 1554. The note with it: BJeLR (HRASV12) viability, CellTiter-Glo ATP luminescence, 48 h; hits give high values; concentration not given here. Background: Cellular ATP, detected with luciferase, serves as a proxy for viable cell number.
On to `CCOc1ccc(C(CC(=O)O)NC(=O)C23CC4CC(CC(C4)C2)C3)cc1OC` (stereo not given), for which the inhibition was 8.09%.

In the case of `C/C(=N/NC(=O)CN1CCN(S(=O)(=O)c2ccc(Br)cc2)CC1)c1ccncc1`, the inhibition was 4.03%.

For the compound `CCOC(=O)COc1ccc([N+](=O)[O-])cc1`, the inhibition is -3.89%.

On to `CSc1n[nH]c(=S)n1N`, for which the inhibition was 6.98%.

Take `COc1cccc(NC(=O)c2ccccc2N(Cc2ccccc2)S(C)(=O)=O)c1`: the inhibition is 3.05%.

Regarding `CC(C)(C)c1ccc(/C=C2\SC(=O)N=C2N)cc1`, the inhibition is -2.23%.

As for `O=C1CC(N2CCN(C(c3ccccc3)c3ccccc3)CC2)C(=O)N1` (stereo not given), the inhibition was -3.58%.

Turning to `O=C(Nc1ccc(Cl)cc1)/C(=C1\CCCN1)[N+](=O)[O-]`, the inhibition was -2.59%.

On to `CCOC(=O)C1CCN(S(=O)(=O)c2ccc3c(c2)N(C(C)=O)CCO3)CC1`, for which the inhibition was 6.7%.

Regarding `CCOC(=O)c1sc(C)c2c1NC(C)(c1cccc3ccccc13)NC2=O` (stereo not given), the inhibition was -6.51%.

As for `COc1ccccc1N1CCN(C(=O)c2cc(=O)c3cc(C)cc(C)c3o2)CC1`, the inhibition is 58.9% (active).

On to `Cc1cc(C)n(-c2ccc(C(=O)O)cc2[N+](=O)[O-])n1`, for which the inhibition is 3.87%.

With `NC(=O)C1CC(=O)N(c2ccc(OCC(=O)NCc3ccccc3)cc2)C1` (stereo not given), the inhibition was -5.85%.

Take `Cc1[nH]c2ccccc2c1-c1ccc(Cl)nn1`: the inhibition was 7.01%.

As for `CC(C)Cc1nnc(NC(=O)CN2C(=O)NC3(CCCCC3)C2=O)s1`, the inhibition is 4.35%.

Take `O=C1C2CCCN2C(=O)N1CCCCN1CCN(c2cccc(C(F)(F)F)c2)CC1` (stereo not given): the inhibition was -4.72%.

As to `Cc1cccc(-n2ncc(Cl)c(Cl)c2=O)c1`, the inhibition is 90.5% (active).

Consider `Cn1cc(CNC(=O)c2ccc(OC3CCN(Cc4ccccn4)CC3)cc2)cn1`, for which the inhibition was 2.21%.

In the case of `O=C(/C=C/c1ccc([N+](=O)[O-])o1)NNC(=O)c1ccc(F)cc1`, the inhibition was 60.3% (active).

For the compound `COc1cc(OC)cc(C(=O)N[C@H](C(=O)OCC(=O)NC(C)c2ccccc2)C(C)C)c1` (stereo not given in full), the inhibition is -3.17%.

Turning to `COc1ccc(C(CCN(Cc2ccc(OC)c(OC)c2)C(=O)CCl)c2ccccc2)cc1` (stereo not given), the inhibition is 85.3% (active).

As for `CCN(CC)CCCN=C(N)N`, the inhibition is -2.78%.

Regarding `COc1ccc(NC(=O)CN(C)C(=O)c2ccc(NC3CC3)c([N+](=O)[O-])c2)cc1`, the inhibition is -1.94%.

In the case of `Cc1ccc(S(=O)(=O)N2CCCC2C(=O)OCc2nc3sc(C)c(C)c3c(=O)[nH]2)cc1` (stereo not given), the inhibition is 2%.

`CCOC(=O)c1cc2cc3ccccc3cc2oc1=O`: the inhibition is -11.8%.

`COc1ccccc1C(=O)NCCn1cc(SCC(=O)NCc2ccco2)c2ccccc21`: the inhibition is -1.46%.

In the case of `CCN1C(=O)[C@@H]2[C@@H](c3ccc(-c4ccccc4)cc3)N3CCCC[C@@]3(C(=O)OC)[C@@H]2C1=O`, the inhibition is 6.3%.

With `Cc1ccc(NC(=O)/C(=C/c2ccc([N+](=O)[O-])cc2)NC(=O)c2ccccc2)cc1`, the inhibition was -1.53%.

Take `COc1ccc(/C=C/C2=CC(C)(C)NC(=S)N2)c(OC)c1`: the inhibition was -7.98%.

Consider `COC(=O)CN1C(=O)C(C)(C)Oc2ccc(C(=O)Nc3cccc(OC)c3)cc21`, for which the inhibition is -4.31%.

For the compound `S=c1[nH]ccn1-c1ccc(Cl)cc1`, the inhibition is 1.81%.

Turning to `OCCn1c(-c2ccccc2)csc1=Nc1ccccc1`, the inhibition was 3.02%.

As to `Cc1ccc(CSCCNC(=O)CN(c2ccc(F)cc2)S(C)(=O)=O)cc1`, the inhibition is -8.45%.

With `COc1ccc(/C=C(\C#N)c2c[nH]c3ccccc23)cc1`, the inhibition is 52.5% (active).

On to `C=CCn1c(SCC(=O)c2ccc(Br)cc2)nnc1C(C)NC(=O)Cc1ccc(OC)cc1` (stereo not given), for which the inhibition is 2.52%.

As for `O=C(NC(Nc1nc2ccc([N+](=O)[O-])cc2s1)(C(F)(F)F)C(F)(F)F)c1ccccc1`, the inhibition was 77.1% (active).

Turning to `CC(NC(=O)Cn1cc(C(F)(F)F)cc(Cl)c1=O)c1ccccc1` (stereo not given), the inhibition is -4.93%.

With `COc1ccc(C(C(O)C(=O)c2c[nH]c3ccccc23)N2CCN(c3ccccc3)CC2)cc1` (stereo not given), the inhibition was 0.745%.

Regarding `CC1CN(C2CCN(C(=O)COc3ccccc3)CC2)CC(C)O1` (stereo not given), the inhibition was -0.241%.

Take `CC[C@H]1CN2CCc3cc(OC)c(OC)cc3[C@@H]2C[C@@H]1C[C@H]1NCCc2cc(OC)c(OC)cc21`: the inhibition was 71.3% (active).

Turning to `Cc1cc(=O)[nH]c(SCc2ccc(Cl)cc2)n1`, the inhibition was 0.607%.

For `CN1CCN(c2ccc(NC(=O)c3ccccc3)cc2)CC1`, the inhibition was -5.43%.

On to `COc1ccc2c(c1)N(C)/C(=C1/SC(=S)N(NC(C)=O)C1=O)S2`, for which the inhibition was 1.69%.

Regarding `CCCCCC(O)(CCN1CCCCC1)c1ccccc1` (stereo not given), the inhibition was -2.94%.

With `Cc1ccc(OC(=O)c2cncc(Br)c2)c(C)c1`, the inhibition was -5.3%.

With `COc1cc(/C=C(\C#N)c2nc3ccccc3[nH]2)ccc1O`, the inhibition was -5.76%.

In the case of `O=C(NCc1ccc2c(c1)OCO2)c1sccc1Br`, the inhibition was -9.24%.

As for `CSc1nc(C)nc(C2CC2)c1C#N`, the inhibition is -2.16%.

`CCCC(C(=O)NC1CCCC1)N(C(=O)Cn1nnc(-c2ccc(C)o2)n1)c1cccc(O)c1` (stereo not given): the inhibition was -0.539%.

For `O=S(=O)(Cc1noc(-c2ccc(OC(F)(F)F)cc2)n1)c1ccc(F)cc1`, the inhibition was -11.6%.

Take `COC(=O)[C@H]1[C@H]2C[C@H]3c4[nH]c5ccccc5c4CCN3C[C@@H]2CC[C@@H]1O`: the inhibition is -6.61% and 2.06%.

In the case of `N#Cc1cccc(CN2CCC(=O)N([C@H](CO)c3ccccc3)CC2)c1`, the inhibition is 4.84%.

For the compound `CCC(=C/c1sc2ccc3ccccc3c2[n+]1C)/C=C1\Sc2ccc3ccccc3c2N1C`, the inhibition is 60.9% (active).

As for `CCOC(=O)CNc1nc(Cl)nc(Nc2ccc(OC)cc2OC)n1`, the inhibition is -1.85%.

For the compound `COC(=O)c1ccc(C(=O)Nc2cc(Cl)ccc2Cl)cc1NC(=O)c1ccccc1C`, the inhibition is 5.33%.

With `COCCNC(=S)N1CCN(C)CC1`, the inhibition is 6.68%.

Turning to `Cc1cc([N+](=O)[O-])nn1Cc1ccc(F)cc1`, the inhibition was 7.4%.

On to `COC(=O)CCSc1cc([N+](=O)[O-])cc2c1c(C1OCCS1)nn2-c1ccccc1` (stereo not given), for which the inhibition was 3.81%.

As to `CC(NC(=O)CC1SC(N)=NC1=O)c1ccccc1` (stereo not given), the inhibition was 4.16%.

For `CC[C@H]1CC2CN3CCc4c([nH]c5ccccc45)C(C(=O)OC)(C2)C13` (stereo not given in full), the inhibition was 2.65%.

The record behind these values is PubChem BioAssay AID1554 (Broad Institute, 2009).
